# Measurements from PubChem BioAssay (EPA / NIEHS).
# Values joined by “and” are separate entries in the source; they are usually repeats but may differ in a detail not shown here. Equal values may be shown once. Results filed as inconclusive are left out. Some compounds were tested as several samples or in several runs, with calls that do not always agree. Active and inactive are the calls of the source. The calls were made as follows: active = hit-call score of the fitted dose curve at least 0.9, where 1 is the maximum; inconclusive = response in the unintended direction; inactive = score below 0.9.
# Legend:
# [1] = target: Estrogen receptor beta (Homo sapiens) (UniProt Q92731); assay: OT_ER_ERbERb_0480: Odyssey Thera (OT) 8-hour HEK293T Protein-Complementation Assay for Estrogen Receptor-beta/-beta Homodimer (AID 2283357);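 also: active means signal gain over DMSO baseline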
# Estrogen receptor beta (Homo sapiens), sequence (Q92731 whole entry, looked up, the tested form may be a part): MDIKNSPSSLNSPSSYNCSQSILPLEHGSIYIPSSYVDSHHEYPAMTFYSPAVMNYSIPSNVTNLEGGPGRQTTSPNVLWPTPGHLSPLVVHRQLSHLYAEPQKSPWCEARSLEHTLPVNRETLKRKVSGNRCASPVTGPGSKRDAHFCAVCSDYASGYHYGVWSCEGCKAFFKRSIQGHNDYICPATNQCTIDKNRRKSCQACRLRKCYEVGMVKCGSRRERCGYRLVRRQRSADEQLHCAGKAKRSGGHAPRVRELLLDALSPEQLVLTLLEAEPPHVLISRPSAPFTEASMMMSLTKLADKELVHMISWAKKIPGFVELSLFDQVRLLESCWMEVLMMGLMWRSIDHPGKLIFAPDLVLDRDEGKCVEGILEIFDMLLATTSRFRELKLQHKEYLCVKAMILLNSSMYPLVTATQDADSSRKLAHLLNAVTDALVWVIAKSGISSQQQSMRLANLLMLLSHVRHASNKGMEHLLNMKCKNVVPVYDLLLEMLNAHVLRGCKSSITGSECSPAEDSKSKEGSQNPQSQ
# Outline: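 Homodimerization of ER-beta LBD measured by protein-fragment complementation in HEK293T; 8 h dosing; fixed, Draq5 counterstain; fluorescence intensity gain over DMSO baseline, positive fitting direction; laser scanning cytometry.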
# [2] = target: human Peroxisome Proliferator-activated Receptor alpha (PPARa), PPARA (gene 5465) (UniProt Q07869); assay: NVS_NR_hPPARa: NovaScreen (NVS) Nuclear Receptor Binding Assay for human Peroxisome Proliferator-activated Receptor alpha (PPARa) (AID 2283359);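 also: activity means loss of TR-FRET signal versus DMSO baseline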
# human Peroxisome Proliferator-activated Receptor alpha (PPARa), PPARA (gene 5465), sequence (Q07869 whole entry, looked up): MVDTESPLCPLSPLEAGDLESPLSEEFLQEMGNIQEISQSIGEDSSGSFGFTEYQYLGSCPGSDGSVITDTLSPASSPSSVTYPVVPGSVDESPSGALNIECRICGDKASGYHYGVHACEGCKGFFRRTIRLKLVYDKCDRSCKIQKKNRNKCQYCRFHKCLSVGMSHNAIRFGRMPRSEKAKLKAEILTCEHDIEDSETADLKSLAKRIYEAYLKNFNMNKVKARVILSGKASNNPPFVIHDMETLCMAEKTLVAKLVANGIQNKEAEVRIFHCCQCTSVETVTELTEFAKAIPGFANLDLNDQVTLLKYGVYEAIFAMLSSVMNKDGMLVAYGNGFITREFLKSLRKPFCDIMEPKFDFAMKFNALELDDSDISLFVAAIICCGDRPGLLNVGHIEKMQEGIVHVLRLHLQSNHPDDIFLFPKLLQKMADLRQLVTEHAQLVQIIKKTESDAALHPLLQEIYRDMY
# Outline: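 TR-FRET signal measured at 1 h post-dosing; loss-of-signal versus DMSO negative control taken as activity. Extracted gene-protein, cell-free format. Initial single-point duplicates at 25 uM, then concentration-response retests.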
# [3] = target: human Serotonin Transporter (SERT), SLC6A4 (gene 6532) (UniProt P31645); assay: NVS_TR_hSERT: NovaScreen (NVS) Transporter Assay for human Serotonin Transporter (SERT) (AID 2283372)
# human Serotonin Transporter (SERT), SLC6A4 (gene 6532), sequence (P31645 whole entry, looked up): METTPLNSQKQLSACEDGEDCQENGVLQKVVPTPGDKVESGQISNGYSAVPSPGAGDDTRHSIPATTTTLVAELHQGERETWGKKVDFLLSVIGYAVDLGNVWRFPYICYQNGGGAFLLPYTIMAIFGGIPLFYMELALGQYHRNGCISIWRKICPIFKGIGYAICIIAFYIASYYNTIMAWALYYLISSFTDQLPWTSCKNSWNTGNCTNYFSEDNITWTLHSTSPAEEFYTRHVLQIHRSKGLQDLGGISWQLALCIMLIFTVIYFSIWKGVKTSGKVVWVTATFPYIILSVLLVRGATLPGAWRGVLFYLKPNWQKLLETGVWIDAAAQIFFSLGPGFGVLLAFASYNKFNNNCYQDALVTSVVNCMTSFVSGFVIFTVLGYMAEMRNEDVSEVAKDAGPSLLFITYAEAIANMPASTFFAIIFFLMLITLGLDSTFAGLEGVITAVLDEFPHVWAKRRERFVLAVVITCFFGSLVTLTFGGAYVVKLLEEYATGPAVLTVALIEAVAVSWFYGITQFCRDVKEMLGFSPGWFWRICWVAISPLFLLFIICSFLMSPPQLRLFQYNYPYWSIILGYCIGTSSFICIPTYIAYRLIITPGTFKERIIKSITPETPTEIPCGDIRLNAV
# Outline: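 Human platelet membrane preparation; displacement of radioligand from serotonin transporter measured after 1 h by filtration and scintillation counting. Single 25 uM duplicate screen, then concentration series for actives, with DMSO as negative baseline.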
# [4] = target: PGR (gene 5241) (UniProt P06401); assay: NVS_NR_hPR: NovaScreen (NVS) Nuclear Receptor Binding Assay for human Progestron Receptor (PR) (AID 2283360);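 also: active means loss of bound radioligand signal versus DMSO baseline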
# PGR (gene 5241), sequence (P06401 whole entry, looked up): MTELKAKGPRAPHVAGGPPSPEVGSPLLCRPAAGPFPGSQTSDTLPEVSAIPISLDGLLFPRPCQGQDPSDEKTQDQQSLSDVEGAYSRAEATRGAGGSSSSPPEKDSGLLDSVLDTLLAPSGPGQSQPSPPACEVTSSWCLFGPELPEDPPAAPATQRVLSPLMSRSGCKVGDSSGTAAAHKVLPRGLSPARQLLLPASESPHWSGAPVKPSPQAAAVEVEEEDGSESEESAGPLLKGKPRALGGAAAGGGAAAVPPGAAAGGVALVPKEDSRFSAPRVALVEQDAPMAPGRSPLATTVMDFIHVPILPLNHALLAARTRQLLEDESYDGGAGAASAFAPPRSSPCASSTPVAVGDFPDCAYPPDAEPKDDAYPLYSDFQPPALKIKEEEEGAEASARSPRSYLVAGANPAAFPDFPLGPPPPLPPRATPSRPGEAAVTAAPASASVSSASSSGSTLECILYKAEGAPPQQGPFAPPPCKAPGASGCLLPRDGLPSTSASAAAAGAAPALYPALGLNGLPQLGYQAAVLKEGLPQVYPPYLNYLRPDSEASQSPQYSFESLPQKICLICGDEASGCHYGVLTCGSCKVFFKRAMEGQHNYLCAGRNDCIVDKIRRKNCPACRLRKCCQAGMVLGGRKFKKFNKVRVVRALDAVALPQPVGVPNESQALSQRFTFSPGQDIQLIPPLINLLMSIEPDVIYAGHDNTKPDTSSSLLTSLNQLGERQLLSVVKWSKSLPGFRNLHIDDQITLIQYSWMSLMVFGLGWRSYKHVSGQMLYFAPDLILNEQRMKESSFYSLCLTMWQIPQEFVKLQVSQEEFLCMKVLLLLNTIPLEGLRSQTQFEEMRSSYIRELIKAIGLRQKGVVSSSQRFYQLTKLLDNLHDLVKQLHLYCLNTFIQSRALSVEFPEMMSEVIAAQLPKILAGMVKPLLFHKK
# Outline: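 Cell-free radioligand binding using receptor protein extracted from T47D cells, read by scintillation counting 18 hours after dosing. Loss of signal relative to DMSO baseline indicates displacement; primary screen single concentration 25 uM in duplicate, actives followed in concentration series.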
# [5] = target: Retinoic acid receptor alpha (Homo sapiens) (UniProt P10276); assay: NVS_NR_hRARa_Agonist: NovaScreen (NVS) Nuclear Receptor Binding Assay for human Retinoic Acid Alpha Receptor Agonism (RAR) (AID 2283361)
# Retinoic acid receptor alpha (Homo sapiens), sequence (P10276 whole entry, looked up): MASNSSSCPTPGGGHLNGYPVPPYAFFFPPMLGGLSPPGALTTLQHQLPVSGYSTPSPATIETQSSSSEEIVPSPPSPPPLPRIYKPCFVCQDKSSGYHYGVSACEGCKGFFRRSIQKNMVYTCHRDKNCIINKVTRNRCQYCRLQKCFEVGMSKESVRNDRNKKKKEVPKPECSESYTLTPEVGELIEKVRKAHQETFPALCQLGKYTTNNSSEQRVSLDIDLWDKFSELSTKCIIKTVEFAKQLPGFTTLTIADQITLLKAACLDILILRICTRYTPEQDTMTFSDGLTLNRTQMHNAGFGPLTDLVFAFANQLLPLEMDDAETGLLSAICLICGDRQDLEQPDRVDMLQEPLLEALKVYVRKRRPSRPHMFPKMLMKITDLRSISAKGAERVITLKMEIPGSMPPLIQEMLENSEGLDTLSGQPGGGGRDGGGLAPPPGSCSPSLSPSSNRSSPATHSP
# Outline: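 TR-FRET signal, 2 h post-dosing; cell-free extracted protein; DMSO = baseline, positive fitting direction; 25 uM single-point duplicate, then concentration series for actives.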
# [6] = target: Glucocorticoid receptor (Homo sapiens) (UniProt P04150); assay: NVS_NR_hGR: NovaScreen (NVS) Nuclear Receptor Binding Assay for human Glucocorticoid Receptor (GR) (AID 2283363);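 as to AC50: activity is loss of specific radioligand binding signal relative to DMSO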
# Glucocorticoid receptor (Homo sapiens), sequence (P04150 whole entry, looked up): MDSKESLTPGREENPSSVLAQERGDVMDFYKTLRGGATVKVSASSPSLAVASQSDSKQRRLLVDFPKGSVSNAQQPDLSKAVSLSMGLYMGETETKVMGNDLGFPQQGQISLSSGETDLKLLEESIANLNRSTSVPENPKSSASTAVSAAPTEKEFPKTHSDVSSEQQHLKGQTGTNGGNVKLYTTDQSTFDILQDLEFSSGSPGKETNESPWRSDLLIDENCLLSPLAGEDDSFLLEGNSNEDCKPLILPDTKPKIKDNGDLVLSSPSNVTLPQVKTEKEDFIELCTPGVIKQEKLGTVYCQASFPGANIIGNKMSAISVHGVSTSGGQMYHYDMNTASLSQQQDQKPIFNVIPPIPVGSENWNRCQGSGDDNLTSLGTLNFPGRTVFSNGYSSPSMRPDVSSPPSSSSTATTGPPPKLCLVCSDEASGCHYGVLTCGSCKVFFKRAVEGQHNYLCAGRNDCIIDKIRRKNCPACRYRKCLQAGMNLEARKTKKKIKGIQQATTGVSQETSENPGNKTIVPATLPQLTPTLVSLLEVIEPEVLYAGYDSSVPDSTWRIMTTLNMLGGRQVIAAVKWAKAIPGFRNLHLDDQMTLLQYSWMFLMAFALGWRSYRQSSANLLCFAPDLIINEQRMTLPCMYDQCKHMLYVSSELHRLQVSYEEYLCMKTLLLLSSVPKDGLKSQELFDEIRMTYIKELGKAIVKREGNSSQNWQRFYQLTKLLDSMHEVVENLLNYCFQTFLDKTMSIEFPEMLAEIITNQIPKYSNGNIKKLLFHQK
# Outline: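 Filter scintillation readout of tritiated/iodinated radioligand displaced by test chemical; cell-free extracted protein; 16 h. DMSO = negative control/baseline. Duplicate single-point 25 uM screen, then concentration-response on actives.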
# [7] = target: human Dopamine Transporter (DAT), SLC6A3 (gene 6531) (UniProt Q01959); assay: NVS_TR_hDAT: NovaScreen (NVS) Transporter Assay for human Dopamine Transporter (DAT) (AID 2283374);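 also: activity means loss of bound radioligand signal relative to DMSO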
# human Dopamine Transporter (DAT), SLC6A3 (gene 6531), sequence (Q01959 whole entry, looked up): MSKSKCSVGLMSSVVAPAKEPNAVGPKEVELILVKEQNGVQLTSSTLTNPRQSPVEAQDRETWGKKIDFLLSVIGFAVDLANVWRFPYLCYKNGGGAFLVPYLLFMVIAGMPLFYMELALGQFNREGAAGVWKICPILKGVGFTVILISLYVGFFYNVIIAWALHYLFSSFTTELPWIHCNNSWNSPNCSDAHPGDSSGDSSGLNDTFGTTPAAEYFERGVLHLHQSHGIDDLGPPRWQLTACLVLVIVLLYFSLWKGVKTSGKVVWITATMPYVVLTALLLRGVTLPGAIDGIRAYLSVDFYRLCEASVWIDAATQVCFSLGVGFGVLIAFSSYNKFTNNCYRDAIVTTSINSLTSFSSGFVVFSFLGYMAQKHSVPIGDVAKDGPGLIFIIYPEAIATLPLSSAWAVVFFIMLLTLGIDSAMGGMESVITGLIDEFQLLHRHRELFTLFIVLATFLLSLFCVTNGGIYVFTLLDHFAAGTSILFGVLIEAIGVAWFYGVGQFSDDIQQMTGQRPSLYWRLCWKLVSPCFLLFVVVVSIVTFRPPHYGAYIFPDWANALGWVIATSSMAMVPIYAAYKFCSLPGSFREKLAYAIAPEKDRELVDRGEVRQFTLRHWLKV
# Outline: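 hDAT membranes + tritiated/iodinated radioligand, competitive displacement; 1 h; filter scintillation readout. Single conc 25 uM (duplicate), then conc-response for actives. DMSO = negative control.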
# [8] = target: human Norepinephrine Transporter (NET), SLC6A2 (gene 6530) (UniProt P23975); assay: NVS_TR_hNET: NovaScreen (NVS) Transporter Assay for human Norepinephrine Transporter (NET) (AID 2283377);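 also: cell-free membrane protein extracted from CHO cells expressing human NET; displacement of radioligand from human NET seen as loss of scintillation signal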
# Outline: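 CHO cell extracts expressing the transporter; tritiated or iodinated tracer displaced competitively; filtration plus scintillation readout at 1 h. Single-point duplicates at 25 uM, concentration series for follow-up; activity = signal drop relative to DMSO.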
# [9] = target: Agonist Androgen Response Element (ARE), AR (gene 367) (UniProt P10275); assay: OT_AR_ARELUC_AG_1440: Odyssey Thera (OT) 24-hour CHO-K1 Luciferase Assay for Agonist Androgen Response Element (ARE) (AID 2283379)
# Outline: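 Gain-of-signal reporter endpoint: cells (CHO-K1, hamster) are treated 24 h, luciferin/ATP reagent added, and luminescence compared with DMSO baseline.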
# [10] = target: guinea pig Sigma Receptor, Non-selective Binding, SIGMAR1 (gene 100135589) (UniProt Q60492); assay: NVS_OR_gSIGMA_NonSelective: NovaScreen (NVS) Nuclear Receptor Binding Assay for guinea pig Sigma Receptor, Non-selective Binding (AID 2283367)
# Outline: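 Membranes from guinea pig brain incubated with radioligand and test chemical for 1 h, then filtered and scintillation-counted. Duplicate primary testing at 25 uM, with concentration-series follow-up for actives.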
# [11] = target: Estrogen receptor (Homo sapiens) + Estrogen receptor beta (Homo sapiens) (UniProt P03372+Q92731); assay: OT_ER_ERaERb_1440: Odyssey Thera (OT) 24-hour HEK293T Protein-Complementation Assay for Estrogen Receptor-alpha/-beta Homodimer (AID 2283356);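 also: heteromer of ER alpha and ER beta binding domains; hits raise reporter fluorescence and both agonists and antagonists give an increase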
# Outline: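 Readout: mean fluorescence intensity in nucleus (agonists) or nucleus plus cytoplasm (antagonists), read by laser scanning cytometer after 24 h compound exposure of HEK293T cells carrying ERα/ERβ LBD fragment-complementation constructs; DMSO baseline.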
# [12] = target: mouse Estrogen Receptor alpha (Era), Esr1 (gene 13982) (UniProt P19785); assay: NVS_NR_mERa: NovaScreen (NVS) Nuclear Receptor Binding Assay for mouse Estrogen Receptor alpha (Era) (AID 2283378);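 also: hit means loss of bound radioligand signal relative to DMSO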
# Outline: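 Filter scintillation counts of bound radioligand, measured 18 h post-dose, gave the readout; decreased signal relative to DMSO controls indicated displacement from mouse Era. Primary screen ran in duplicate at 25 uM; active chemicals were retested across concentrations.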
# [13] = target: human Thyroid Receptor Alpha (TRa), THRA (gene 7067) (UniProt P10827); assay: NVS_NR_hTRa_Antagonist: NovaScreen (NVS) Nuclear Receptor Binding Assay for human Thyroid Receptor Alpha Antagonism (TRa) (AID 2283362);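 also: activity is loss of signal relative to DMSO baseline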
# human Thyroid Receptor Alpha (TRa), THRA (gene 7067), sequence (P10827 whole entry, looked up): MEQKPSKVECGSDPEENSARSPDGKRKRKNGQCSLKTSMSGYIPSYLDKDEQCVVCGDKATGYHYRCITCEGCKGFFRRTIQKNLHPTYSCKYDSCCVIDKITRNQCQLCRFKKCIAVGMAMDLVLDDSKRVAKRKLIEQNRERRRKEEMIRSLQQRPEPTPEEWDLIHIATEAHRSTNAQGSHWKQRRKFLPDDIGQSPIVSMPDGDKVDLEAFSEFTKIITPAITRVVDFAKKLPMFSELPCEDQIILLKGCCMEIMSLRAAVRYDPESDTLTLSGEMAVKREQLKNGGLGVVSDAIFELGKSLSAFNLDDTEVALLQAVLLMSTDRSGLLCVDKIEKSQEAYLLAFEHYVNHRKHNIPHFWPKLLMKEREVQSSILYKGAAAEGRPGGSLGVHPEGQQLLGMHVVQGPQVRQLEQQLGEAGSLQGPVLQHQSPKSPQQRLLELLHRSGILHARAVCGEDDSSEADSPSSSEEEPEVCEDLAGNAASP
# Outline: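 AlphaLISA chemiluminescent immunoassay readout, taken 1 h post-dosing in a cell-free system with extracted protein. Activity was scored as signal loss against DMSO negative control, from duplicate single-concentration (25 uM) testing followed by concentration-response follow-up.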
# [14] = system: guinea pig Dopamine Transporter (DAT), gene 100714898; assay: NVS_TR_gDAT: NovaScreen (NVS) Transporter Assay for guinea pig Dopamine Transporter (DAT) (AID 2283369);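 also: active compounds lower bound radioligand signal relative to DMSO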
# Outline: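 Cell-free striatal membrane prep (guinea pig), 2 h exposure, filtration + scintillation readout of radioligand binding. Single-point 25 uM duplicate; actives rerun singleton, top conc 50 uM.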
# [15] = target: Nuclear receptor subfamily 1 group I member 2 (Homo sapiens) (UniProt O75469); assay: NVS_NR_hPXR: NovaScreen (NVS) Nuclear Receptor Binding Assay for human Pregnane X Receptor (PXR) (AID 2283365);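 also: a drop in FRET signal versus DMSO baseline means the compound binds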
# Outline: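 TR-FRET signal read at 2 h in a cell-free human PXR binding format. DMSO served as negative control and baseline; activity scored as signal loss. Single-concentration duplicate screen (25 uM), then concentration-response follow-up.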
# [16] = target: Retinoic acid receptor alpha (Homo sapiens) (UniProt P10276); assay: NVS_NR_hRAR_Antagonist: NovaScreen (NVS) Nuclear Receptor Binding Assay for human Retinoic Acid Alpha Receptor Antagonism (RAR) (AID 2283358)
# Outline: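 Read-out: time-resolved FRET binding signal, 2 h post-dose, cell-free extracted protein. Antagonism scored as signal loss versus DMSO negative control. Primary single-concentration screen at 25 uM in duplicate; concentration series for actives.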
# [17] = target: rat Androgen Receptor (AR), Ar (gene 24208) (UniProt P15207); assay: NVS_NR_rAR: NovaScreen (NVS) Nuclear Receptor Binding Assay for rat Androgen Receptor (AR) (AID 2283366)
# Outline: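 Actives from a duplicate single-concentration (25 uM) primary run went on to concentration series. Displacement of radioligand was counted by filtration and scintillation, 18 h post-dose, using prostate extracts from testosterone-pretreated rats, with DMSO as baseline.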
# [18] = system: rat Norepinephrine Transporter (NET), gene 83511; assay: NVS_TR_rNET: NovaScreen (NVS) Transporter Assay for rat Norepinephrine Transporter (NET) (AID 2283373)
# Outline: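 Competitive radioligand displacement at the rat NET using forebrain membrane preparations, 1 h incubation, filter-based scintillation readout. Primary testing in duplicate at a single 25 uM concentration; confirmed actives retested across concentrations.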
# [19] = target: rat Serotonin Transporter (SERT), Slc6a4 (gene 25553) (UniProt P31652); assay: NVS_TR_rSERT: NovaScreen (NVS) Transporter Assay for rat Serotonin Transporter (SERT) (AID 2283375)
# Outline: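 Radioligand displacement, filter scintillation readout; rat forebrain membrane prep, 1 h post-dose. Single-conc 25 uM duplicate screen, then concentration-response on actives. Loss of signal vs DMSO baseline.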
smiles,measurement,setting,value
CCCCCCCCOC(=O)CCCCCCCCC(=O)OCCCCCCCC,outcome,[1],inactive
same,outcome,[2],inactive
same,outcome,[3],inactive
CN1CCC[C@H]1c1cccnc1,outcome,[1],inactive
CCCCCCCCCCCCCCCS(=O)(=O)Oc1ccccc1,outcome,[1],inactive
Nc1cccc2c(N)cccc12,outcome,[1],inactive
same,outcome,[4],inactive
same,AC50,[5],20.5 µM (active)
same,AC50,[6],13.4 µM (active)
same,AC50,[7],6.65 µM (active)
same,AC50,[8],14.3 µM (active)
same,outcome,[9],inactive
Oc1cccc(O)c1,outcome,[1],inactive
CCc1ccc(CCOc2ccc(CC3SC(=O)NC3=O)cc2)nc1 (centres undefined),outcome,[1],inactive
same,outcome,[2],inactive
same,outcome,[10],inactive
CN1CCN(c2ccccc2/C=C2\SCCN(c3ccc(Cl)c(Cl)c3)C2=O)CC1,outcome,[1],inactive
CN(C)C=O,outcome,[1],inactive
CC(C)(C)c1cc(C(C)(C)C)c(O)c(C(C)(C)C)c1,AC50,[1],29.3 µM (active)
same,outcome,[2],inactive
C=C(C)C(=O)OCCC(F)(F)C(F)(F)C(F)(F)C(F)(F)C(F)(F)C(F)(F)F,outcome,[11],inactive
same,outcome,[1],inactive
same,outcome,[4],inactive
same,outcome,[12],inactive
CC(C)(C)c1ccc(O)c(C(C)(C)C)c1,outcome,[1],inactive
same,outcome,[2],inactive
same,outcome,[13],inactive
same,outcome,[14],inactive
same,AC50,[7],6.72 µM (active)
C#C[C@]1(O)CC[C@H]2[C@@H]3CCC4=CC(=O)CC[C@@H]4[C@H]3CC[C@@]21C,AC50,[1],25.7 µM (active) and 31.6 µM (active) and 17.8 µM (active)
same,outcome,[1],inactive
same,outcome,[5],inactive
same,outcome,[13],inactive
same,outcome,[15],inactive
CC[C@H](C)[C@@H](C(=O)O)n1sc2ccccc2c1=O,outcome,[1],inactive
same,outcome,[4],inactive
same,outcome,[6],inactive
same,outcome,[15],inactive
CCCCCCC(=O)O,outcome,[1],inactive
same,outcome,[4],inactive
CCCCCCCCCCCCc1ccccc1S(=O)(=O)O,outcome,[1],inactive
same,AC50,[16],19 µM (active)
same,AC50,[4],15.1 µM (active)
same,outcome,[13],inactive
same,AC50,[6],2.47 µM (active)
same,AC50,[17],3.66 µM (active)
same,AC50,[14],37 µM (active)
same,AC50,[7],16.6 µM (active)
same,AC50,[8],9.86 µM (active)
same,AC50,[12],18 µM (active)
same,outcome,[9],inactive
CCOC(=O)CC(O)(CC(=O)OCC)C(=O)OCC,outcome,[1],inactive
same,outcome,[2],inactive
COCC(C)OCC(C)O (centres undefined),outcome,[3],inactive
CCN(CC)CCNc1ccc(CNC=O)c2sc3ccc(OC)cc3c(=O)c12,outcome,[3],inactive
same,outcome,[18],inactive
CC(=O)NC1(c2cccc(F)c2)CCN(CC[C@@]2(c3ccc(Cl)c(Cl)c3)CN(c3ccccc3)C(=O)CO2)CC1,AC50,[18],9.66 µM (active)
CCCCCCCCCCCCCC[N+](C)(C)C,AC50,[19],41.5 µM (active)
CCCOc1sc(C(=O)N2CCC(c3cc(CN)ccc3F)CC2)c(C)c1Br,AC50,[19],23.2 µM (active)
